From PubChem BioAssay come the findings set out here.

Test [1] can be described thus: compounds binding Alexa647 anti-His antibody – biochemical, small-molecule microarray, 635 nm fluorescence, artefact control for SMM control protein annotation, primary screen (AID 1128).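 Also: score merges feature fluorescence with signal-to-noise for each printed compound spot.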 The settings on record: higher = more signal.
The subject of test [2] is Human papillomavirus type 1a E7 protein (residues 1-88). As to the kind of experiment: HPV1a E7 small-molecule binders, primary screen, biochemical, small-molecule microarray, residues 1-88, 635 nm (AID 1129). The settings on record: small-molecule microarray binding, fluorescence 635 nm; higher = more signal.
Test [3] has as its target Focal adhesion kinase 1 (Homo sapiens) (UniProt Q05397). As to the kind of experiment: PTK2 protein binding on printed compound slides – biochemical, small-molecule microarray, 635/667 nm fluorescence, BSA, DTT, primary screen (AID 1130).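 Also: composite of spot emission at 667 nm and signal to noise over triplicate slides.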 Particulars: 635 nm fluorescence, higher = more signal.
Test [4] concerns Fibrinogen (Alexa647-labelled). As to the kind of experiment: Alexa647-fibrinogen binding to printed small molecules – biochemical, small-molecule microarray, 635/667 nm fluorescence, artefact control for SMM control-protein annotation, profiling panel (AID 1131).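 Also: z-score merges 667 nm fluorescence with per-spot signal-to-noise over triplicate slides.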 The settings on record: fibrinogen-A647 binding fluorescence, higher = more signal.
The target of test [5] is Follistatin (Homo sapiens) (UniProt P19883). As to the kind of experiment: FST protein binding to printed compounds – biochemical, small-molecule microarray, 635/667 nm fluorescence, primary screen (AID 1132). Particulars: 635 nm fluorescence, higher = more signal.
In test [6] the target is Fibroblast growth factor 2 (Homo sapiens) (UniProt P09038). As to the kind of experiment: basic fibroblast growth factor binding to printed compounds – biochemical, small-molecule microarray, 635/667 nm fluorescence, primary screen (AID 1133). Particulars: FGF2, fluorescence 635/667, higher = more signal.
Test [7] is described as follows: JC-1 mitochondrial potential readout, lung cancer cells – cell-based, A549, JC-1 fluorescence, basal, 24 h, 100 nL, profiling panel (AID 1138).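 Also: A549 lung adenocarcinoma cells under basal conditions with no added stimulus; test concentration not given here.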 The settings on record: higher = more signal.
The next test deals with Lefty1. As to the kind of experiment: Lefty1 protein binding to printed compounds – biochemical, small-molecule microarray, 635/667 nm fluorescence, primary screen (AID 1139). Particulars: fluorescence 635/667, higher = more signal.
For test [8], the system named is wheat germ agglutinin (Triticum aestivum), Alexa647-labelled. As to the kind of experiment: Alexa647-WGA lectin binding to printed small molecules – biochemical, small-molecule microarray, 635/667 nm fluorescence, artefact control for SMM control-protein annotation, profiling panel (AID 1140).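 Also: score merges 667 nm feature emission with signal to noise over triplicate slides.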 The settings on record: WGA-A647 binding, 635 nm fluorescence, higher = more signal.

The target in test [9] is Luciferin 4-monooxygenase (Photinus pyralis) (UniProt P08659). As to the kind of experiment: inhibition of purified Photinus pyralis luciferase – biochemical, luminescence, purified enzyme, 2006 set, primary screen (AID 1141).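 Also: cell-free assay with purified firefly luciferase at 100 ng per well in PBS; test concentration not given here.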 The settings on record: purified firefly luciferase, SteadyGlo luminescence, 30 min; higher = more signal, called active from +8 up or from −8 down.

Calls of active or inactive are those of the source.

Sequence of Follistatin (Homo sapiens) (P19883 whole entry, looked up): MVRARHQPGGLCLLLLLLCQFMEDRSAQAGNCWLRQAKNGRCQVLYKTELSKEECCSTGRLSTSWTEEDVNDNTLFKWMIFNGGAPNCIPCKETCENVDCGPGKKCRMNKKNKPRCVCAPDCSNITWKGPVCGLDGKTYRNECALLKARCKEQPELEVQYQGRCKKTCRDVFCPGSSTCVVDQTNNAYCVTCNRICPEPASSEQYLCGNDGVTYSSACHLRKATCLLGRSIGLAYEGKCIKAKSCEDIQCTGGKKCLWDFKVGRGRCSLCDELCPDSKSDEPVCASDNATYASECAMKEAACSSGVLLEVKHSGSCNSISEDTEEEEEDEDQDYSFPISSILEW
Sequence of Fibroblast growth factor 2 (Homo sapiens) (P09038 whole entry, looked up): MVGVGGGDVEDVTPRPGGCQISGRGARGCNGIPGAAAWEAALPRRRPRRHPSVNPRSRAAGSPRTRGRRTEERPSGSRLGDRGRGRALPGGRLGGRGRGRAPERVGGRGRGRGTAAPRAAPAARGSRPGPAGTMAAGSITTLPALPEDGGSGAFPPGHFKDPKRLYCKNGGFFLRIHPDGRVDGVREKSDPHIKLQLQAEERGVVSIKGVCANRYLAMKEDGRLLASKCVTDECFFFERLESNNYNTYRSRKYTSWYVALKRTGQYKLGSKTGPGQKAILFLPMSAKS
Sequence of Luciferin 4-monooxygenase (Photinus pyralis) (P08659 whole entry, looked up): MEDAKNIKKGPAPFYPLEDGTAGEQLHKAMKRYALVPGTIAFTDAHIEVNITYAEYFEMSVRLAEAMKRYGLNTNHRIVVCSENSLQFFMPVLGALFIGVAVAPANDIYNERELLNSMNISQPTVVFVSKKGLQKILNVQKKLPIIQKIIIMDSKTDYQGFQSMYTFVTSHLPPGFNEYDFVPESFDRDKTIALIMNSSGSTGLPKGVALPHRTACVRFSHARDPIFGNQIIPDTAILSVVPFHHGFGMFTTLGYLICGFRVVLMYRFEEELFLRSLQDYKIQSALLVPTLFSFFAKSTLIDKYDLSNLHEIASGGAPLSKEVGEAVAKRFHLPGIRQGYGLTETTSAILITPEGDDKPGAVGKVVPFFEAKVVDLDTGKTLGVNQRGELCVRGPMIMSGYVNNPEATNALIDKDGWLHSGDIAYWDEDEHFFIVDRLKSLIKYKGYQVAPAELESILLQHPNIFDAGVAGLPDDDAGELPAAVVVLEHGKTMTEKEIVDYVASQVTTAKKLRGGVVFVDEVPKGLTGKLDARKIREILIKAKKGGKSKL
Sequence of Focal adhesion kinase 1 (Homo sapiens) (Q05397 whole entry, looked up): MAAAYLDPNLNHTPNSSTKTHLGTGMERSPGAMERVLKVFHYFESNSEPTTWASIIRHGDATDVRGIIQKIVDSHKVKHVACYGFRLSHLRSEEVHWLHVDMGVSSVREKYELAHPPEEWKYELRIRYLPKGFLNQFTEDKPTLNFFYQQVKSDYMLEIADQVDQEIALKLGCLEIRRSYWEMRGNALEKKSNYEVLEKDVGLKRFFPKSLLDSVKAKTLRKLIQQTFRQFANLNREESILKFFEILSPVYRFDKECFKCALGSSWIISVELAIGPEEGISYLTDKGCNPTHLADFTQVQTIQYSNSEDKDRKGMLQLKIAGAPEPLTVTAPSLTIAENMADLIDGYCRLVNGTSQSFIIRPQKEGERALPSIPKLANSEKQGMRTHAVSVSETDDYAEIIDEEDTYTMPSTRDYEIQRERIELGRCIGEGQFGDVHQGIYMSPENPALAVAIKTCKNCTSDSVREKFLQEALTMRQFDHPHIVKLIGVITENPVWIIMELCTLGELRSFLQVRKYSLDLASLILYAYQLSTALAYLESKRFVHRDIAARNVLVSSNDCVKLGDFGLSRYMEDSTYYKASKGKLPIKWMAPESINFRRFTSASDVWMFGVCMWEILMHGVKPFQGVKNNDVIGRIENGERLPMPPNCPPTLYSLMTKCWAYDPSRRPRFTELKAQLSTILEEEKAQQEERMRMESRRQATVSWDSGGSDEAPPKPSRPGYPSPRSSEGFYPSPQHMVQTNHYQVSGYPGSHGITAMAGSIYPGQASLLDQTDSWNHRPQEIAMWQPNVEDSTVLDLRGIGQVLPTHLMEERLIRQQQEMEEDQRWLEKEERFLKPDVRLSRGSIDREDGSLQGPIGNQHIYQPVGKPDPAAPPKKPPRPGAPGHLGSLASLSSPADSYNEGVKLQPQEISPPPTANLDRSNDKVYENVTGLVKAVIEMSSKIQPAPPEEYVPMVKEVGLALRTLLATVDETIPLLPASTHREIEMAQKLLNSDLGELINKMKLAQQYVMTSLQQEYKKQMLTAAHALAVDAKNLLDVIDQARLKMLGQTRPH

With `[N-]=[N+]=NCc1ccccc1[C@@H]1OC(c2ccc(OCCCO)cc2)=N[C@]1(Cc1ccccc1)C(=O)NCc1ccccc1`, the composite z-score in test [1] was 0.491; in [2], 1.18; in test [3] it was 1.11; in test [4], 0.734; in test [5] it was 0.846; in [6], -0.0705. Further, the composite z-score with Lefty1 was -0.0948; in test [8], 1.03. Moreover, the z-score was 0.012 in test [7] and 0.294 (inactive) in [9].
With `N#Cc1ccc(C(O)C2C=CC3C(=O)NC(=O)C3N2Nc2ccccn2)cc1` (stereo not given), the composite z-score in test [1] was 0.782; in [2], 0.615; in test [3], -0.205; in test [4], 0.861; in test [5] it was 0.286; in [6] it was -0.126. For the same compound, the composite z-score in the test on Lefty1 is -0.157; in test [8], 0.144. The z-score in [7] was 1.36; in [9] it was -1.25 (inactive).
Take `COc1ccc(CCNC(=O)[C@@]2(C)c3ccccc3C(=O)N(Cc3cc(C(F)(F)F)cc(C(F)(F)F)c3)[C@H]2c2ccc(CO)cc2)cc1`: the composite z-score in [1] was 0.202; in test [2], 1.07; in test [3] it was 0.431; in test [4] it was -0.0796; in test [5], 1.19; in test [6], 0.491. Moreover, the composite z-score with Lefty1 stood at 0.0292; in test [8] it was 0.367. Besides, the z-score is 0.502 in test [7] and -0.868 (inactive) in test [9].
On to `O=C1O[C@H](c2ccccc2)[C@H](c2ccccc2)N2[C@H]1[C@@H](C(=O)NC[C@H](O)c1ccccc1)[C@]1(C(=O)Nc3ccc(C#CCCO)cc31)[C@H]2c1ccccc1OCCO`, for which the composite z-score in [1] was found to be 1.6; in test [2], 1.18; in test [3], 0.746; in test [4], 0.812; in test [5], 1.1; in [6], 0.419. Further, the composite z-score in the test on Lefty1 is 1.39; in [8], 0.593. Also, the z-score is -0.223 in [7] and 0.597 (inactive) in test [9].
`CC(C)(C)OC(=O)CC[C@]1(C(N)=O)N=C(c2ccc(OCCCO)cc2)O[C@H]1c1ccccc1CN=[N+]=[N-]`: the composite z-score amounted to 3.93 in [1]; 1.15 in test [2]; 0.291 in test [3]; 0.878 in test [4]; 0.421 in [5]; 1.44 in test [6]. Moreover, the composite z-score in the test on Lefty1 is -0.512; in [8], 0.668. The z-score in test [7] is 0.187; in test [9] it was -4.65 (inactive).
Regarding `C[N+](C)(C)CCCCCCNC(=O)[C@@H]1C[C@@H]2C(=O)N[C@@H](Cc3ccccc3)C(=O)N2[C@@H]1c1ccc(O)cc1`, the composite z-score is 2.13 in test [1]; 1.21 in test [2]; -0.371 in [3]; 0.533 in test [4]; 1.43 in test [5]; 1.65 in test [6]. Also, the figures for the composite z-score (with Lefty1; in [8]) were 1.63 and 0.702, respectively. In addition, the figures for the z-score in test [7] and in test [9] were -0.247 and 0.344 (inactive), respectively.
Turning to `CCCCC(O)C1C=CC2C(=O)NC(=O)C2N1Nc1ccccn1` (stereo not given), the composite z-score in test [1] is 1.12; in test [2], 0.0748; in test [3] it was 0.205; in test [4] it was -0.796; in test [5] it was -0.117; in test [6], 0.256. The composite z-score is -0.0094 in the test with Lefty1 and 0.135 in test [8]. Further, the z-score in [7] was -0.0561; in test [9], -0.407 (inactive).
For the compound `CCCC[C@@H]1C[C@H]1[C@@H](NC(=O)c1ccc(C(F)(F)F)cc1)c1ccc(C(=O)OC)cc1`, the composite z-score in test [1] was 1.21; in test [2] it was 0.411; in test [3], 0.135; in test [4], 0.366; in test [5] it was 1.25; in [6], -0.115. The composite z-score in the test with Lefty1 was determined as 0.944; in test [8], 0.849. The z-score in [7] is 1.19; in test [9], 0.915 (inactive).
Consider `CCCCC(=C=CC[C@@H](O)c1cccc(OCCO)c1)C[C@@H](O)COCc1ccccc1`, for which the composite z-score in test [1] was 0.457; in test [2], -0.122; in [3], 0.116; in test [4] it was 0.982; in [5], -0.211; in test [6], -0.178. Besides, the figures for the composite z-score (in the test on Lefty1; in test [8]) were -0.0843 and 0.498, respectively. Further, the figures for the z-score in test [7] and in test [9] were 0.732 and -1.88 (inactive), respectively.
`CO[C@H]1O[C@H](CO)[C@@H](OC(=O)Nc2ccccc2)[C@@H]2OC(=O)[C@H](Cc3ccccc3)C/C=C/C[C@@H](Cc3ccccc3)C(=O)O[C@@H]12`: the composite z-score in test [1] was 2.3; in test [2] it was 1.13; in test [3], 0.473; in test [4], 0.718; in test [5] it was 1.29; in [6], 1.74. Further, the composite z-score came to 1.33 in the test with Lefty1 and 0.588 in test [8]. In addition, the z-score in [7] was 2.27; in test [9] it was -0.617 (inactive).
For the compound `COc1cc(OC)c(C(O)C2C=CC3C(=O)N(c4ccccc4)C(=O)C3N2Nc2ccccc2F)cc1Br` (stereo not given), the composite z-score in test [1] was found to be 1.31; in [2], 1.25; in test [3] it was 0.823; in test [4] it was 1.01; in test [5], 1.34; in test [6], 0.0348. Also, the values for the composite z-score (with Lefty1; in test [8]) were 0.666 and 0.898, respectively. In addition, the figures for the z-score in test [7] and in test [9] were -0.78 and -0.443 (inactive), respectively.
Take `Cc1ccc(S[C@]2(C(=O)NCC(F)(F)F)CC(=O)N(C3CCCCC3)[C@@H]2c2ccc(CO)cc2)cc1`: the composite z-score is 1.12 in test [1]; 0.408 in test [2]; -0.35 in [3]; -0.0988 in test [4]; -0.16 in test [5]; -0.257 in test [6]. Besides, the composite z-score in the test on Lefty1 was -0.583; in [8], 0.235. Also, the z-score is 2.02 in test [7] and -0.0377 (inactive) in test [9].
Regarding `C=CC(CO)NC(=O)OCC1c2ccccc2-c2ccccc21` (stereo not given), the composite z-score in [1] was 0.311; in test [2], 0.421; in [3], 0.476; in test [4] it was 0.578; in test [5], 0.763; in test [6], 0.415. Besides, the composite z-score was 0.618 with Lefty1 and -0.105 in test [8]. The z-score in [7] is 0.02; in [9] it was -0.409 (inactive).
On to `CC(C)C[C@@H]1NC(=O)[C@H]2C[C@@H](C(=O)NCCCCCNC(=O)CS)[C@@H](c3ccc(O)cc3)N2C1=O`, for which the composite z-score amounted to 2.05 in [1]; 1.24 in [2]; 1.19 in test [3]; 0.201 in [4]; 1.33 in test [5]; 1.62 in [6]. Besides, the values for the composite z-score (with Lefty1; in [8]) were 0.497 and 0.408, respectively. The z-score in [7] is -1.22; in [9] it was -1.76 (inactive).
As for `CCCC[C@H]1OB(O)C[C@H]2C1=C(C)C[C@H]1C(=O)C=CC(=O)[C@H]12`, the composite z-score in test [1] is 0.306; in test [2], 0.615; in test [3] it was -0.244; in test [4], 0.483; in test [5], 0.828; in test [6] it was 0.642. For the same compound, the composite z-score with Lefty1 is 1.16; in [8], -0.0126. The z-score in test [7] is -0.353; in test [9], -2.94 (inactive).
On to `CC(C)(C)OC(=O)CC[C@]1(C(=O)N2CCOCC2)N=C(c2ccc(OCCCO)cc2)O[C@H]1c1ccccc1CN=[N+]=[N-]`, for which the composite z-score in [1] was determined as 0.442; in test [2], 1.29; in [3] it was 0.527; in test [4], 0.979; in test [5], 1.42; in test [6], 1.39. For the same compound, the composite z-score came to 0.23 in the test with Lefty1 and 1.19 in test [8]. Also, the figures for the z-score in test [7] and in test [9] were -0.423 and -1.15 (inactive), respectively.
